Common to all, as to experiment: NCI-60 one-dose screen, 48 h (100 = growth as untreated, 0 = no growth, -100 = all killed)
For one experiment, the system named is SK-MEL-2 melanoma. Particulars: 10 µM unless noted.
The next experiment deals with SN12C renal. To be noted: 10 µM unless noted.
In another experiment the test system is UO-31 renal. To be noted: 10 µM unless noted.
In a further experiment the test system is TK-10 renal. Particulars: 10 µM unless noted.
A further experiment deals with ACHN renal. To be noted: 10 µM unless noted.
In another experiment the test system is CAKI-1 renal. Particulars: 10 µM unless noted.
In the next experiment the test system is A498 renal. Particulars: 10 µM unless noted.
In a further experiment the test system is CCRF-CEM leukemia. To be noted: 10 µM unless noted.
The next experiment deals with MOLT-4 leukemia. To be noted: 10 µM unless noted.
The test system of another experiment is SR leukemia. Particulars: 10 µM unless noted.
The subject of the next experiment is RPMI-8226 leukemia. Particulars: 10 µM.
The next experiment has as its system OVCAR-8 ovarian. To be noted: 10 µM unless noted.
A further experiment has as its system OVCAR-5 ovarian. Particulars: 10 µM unless noted.
For another experiment, the system named is OVCAR-4 ovarian. Particulars: 10 µM unless noted.
A further experiment concerns SK-OV-3 ovarian. Particulars: 10 µM.
A further experiment deals with IGROV1 ovarian. To be noted: 10 µM unless noted.
A further experiment has as its system OVCAR-3 ovarian. Particulars: 10 µM unless noted.
The test system of another experiment is HS 578T breast. Particulars: 10 µM unless noted.
For the next experiment, the system named is NCI/ADR-RES ovarian. Particulars: 10 µM unless noted.

The panel holds about 83,000 compounds, 20% with a hit somewhere; the sample as a whole holds those more often.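 48-hour exposure, single concentration, 96-well plates; percent growth endpoint where 0 means no net growth. Active: below 10.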 Values without a mark were called inactive. Active and inactive are the calls of the source.

`CS(=O)(=O)Nc1cccc(C(=O)NCc2ccc(N3CCOCC3)cc2)c1`: the growth with SK-MEL-2 melanoma is 96.7%; in the experiment on SN12C renal, 107%; in the experiment with UO-31 renal, 93%; in the experiment on TK-10 renal, 93.3%; with ACHN renal it was 115%; in the experiment with CAKI-1 renal it was 101%. For the same molecule, the growth was 94% in the experiment on A498 renal; 99.8% in the experiment with CCRF-CEM leukemia; 93.2% in the experiment with MOLT-4 leukemia; 93.3% in the experiment with SR leukemia; 99.7% with RPMI-8226 leukemia; 104% in the experiment on OVCAR-8 ovarian. Moreover, the growth with OVCAR-5 ovarian is 107%; in the experiment with OVCAR-4 ovarian, 107%; in the experiment on SK-OV-3 ovarian, 107%; in the experiment with IGROV1 ovarian, 114%; in the experiment with OVCAR-3 ovarian, 108%; with HS 578T breast, 104%. Further, the growth with NCI/ADR-RES ovarian is 111%.

Take `O=C(Nc1nc2ccccc2[nH]1)C(=O)Nc1nc2ccccc2[nH]1`: the growth in the experiment on SK-MEL-2 melanoma was 98.8%; in the experiment on SN12C renal, 94.5%; with UO-31 renal, 69.6%; with TK-10 renal, 132%; with ACHN renal, 93.4%; in the experiment with CAKI-1 renal it was 91.5%. For the same molecule, the growth with A498 renal is 99.1%; in the experiment on CCRF-CEM leukemia it was 94.7%; with MOLT-4 leukemia it was 103%; in the experiment on SR leukemia, 89.6%; in the experiment with RPMI-8226 leukemia, 90.8%; in the experiment on OVCAR-8 ovarian it was 102%. Besides, the growth in the experiment with OVCAR-5 ovarian is 88.6%; in the experiment with OVCAR-4 ovarian it was 96.3%; in the experiment with SK-OV-3 ovarian, 108%; with IGROV1 ovarian, 81.9%; with OVCAR-3 ovarian, 101%; with HS 578T breast, 105%. Also, the growth in the experiment on NCI/ADR-RES ovarian was 98.7%.

With `COc1ccc(CSc2nc3cc(OC)c(OC)cc3c(=O)n2-c2ccc(Cl)cc2)cc1`, the growth in the experiment with SK-MEL-2 melanoma was 110%; in the experiment on SN12C renal it was 98.6%; in the experiment on UO-31 renal, 71.2%; in the experiment on TK-10 renal, 116%; in the experiment on ACHN renal, 97.1%; in the experiment on CAKI-1 renal it was 91.2%. The growth in the experiment on A498 renal was 88.7%; in the experiment with CCRF-CEM leukemia, 88.6%; with SR leukemia, 102%; in the experiment on RPMI-8226 leukemia, 90.8%; in the experiment with OVCAR-8 ovarian it was 98.7%; in the experiment with OVCAR-5 ovarian it was 94.2%. Moreover, the growth in the experiment with OVCAR-4 ovarian is 103%; in the experiment with SK-OV-3 ovarian, 105%; with IGROV1 ovarian, 104%; in the experiment on OVCAR-3 ovarian, 103%; in the experiment with HS 578T breast, 97.1%; in the experiment with NCI/ADR-RES ovarian it was 101%.

As to `COC1(OC)C2(Cl)C=C(c3ccccc3)C1(Cl)C(Cl)=C2Cl` (configuration not stated), the growth with SK-MEL-2 melanoma was 87%; in the experiment with SN12C renal, 104%; in the experiment with UO-31 renal it was 70%; in the experiment with TK-10 renal, 106%; in the experiment with ACHN renal it was 108%; with CAKI-1 renal, 92.7%. In addition, the growth with A498 renal was 105%; in the experiment with CCRF-CEM leukemia it was 91%; in the experiment on MOLT-4 leukemia, 74.3%; in the experiment with SR leukemia, 83.9%; with RPMI-8226 leukemia, 92.4%; in the experiment on OVCAR-8 ovarian, 93.8%. For the same molecule, the growth in the experiment on OVCAR-5 ovarian is 101%; in the experiment on OVCAR-4 ovarian, 88.6%; in the experiment with SK-OV-3 ovarian, 90.3%; in the experiment on IGROV1 ovarian, 90%; in the experiment on OVCAR-3 ovarian, 107%; in the experiment with HS 578T breast, 116%. In the experiment on NCI/ADR-RES ovarian, the growth is 98.9%.

On to `COc1cccc(-c2ccc3c(c2)C2CCN(Cc4ccccc4)C3C2)c1` (configuration not stated), for which the growth with SK-MEL-2 melanoma is 61.5%; in the experiment on SN12C renal it was 90.4%; with UO-31 renal, 51.6%; with TK-10 renal, 92.4%; in the experiment with ACHN renal it was 93.2%; with CAKI-1 renal, 78.4%. The growth in the experiment with A498 renal is 65%; in the experiment on CCRF-CEM leukemia it was 63.8%; in the experiment on MOLT-4 leukemia it was 68.8%; in the experiment on SR leukemia, 18.4%; in the experiment on RPMI-8226 leukemia, 59.4%; with OVCAR-8 ovarian it was 85%. Further, the growth with OVCAR-5 ovarian was 84.4%; in the experiment with OVCAR-4 ovarian it was 86.5%; in the experiment on SK-OV-3 ovarian, 71.1%; in the experiment on IGROV1 ovarian, 59.9%; with OVCAR-3 ovarian, 72.2%; in the experiment with HS 578T breast it was 90%. Besides, the growth in the experiment on NCI/ADR-RES ovarian was 68.8%.

With `Cc1nn(-c2ccccc2)c2nc3nc4c(c(N)c3c(-c3ccc(Cl)cc3)c12)CCC4`, the growth with SK-MEL-2 melanoma is 96.8%; with SN12C renal, 105%; with UO-31 renal, 75.2%; in the experiment with TK-10 renal, 105%; with ACHN renal, 51.1%; in the experiment with CAKI-1 renal it was 93.1%. The growth in the experiment with A498 renal is 92.4%; in the experiment on MOLT-4 leukemia, 90.4%; in the experiment with SR leukemia, -25.9% (active); with RPMI-8226 leukemia, 82.3%; with OVCAR-8 ovarian, 83%; in the experiment with OVCAR-5 ovarian it was 93.2%. Also, the growth was 101% with OVCAR-4 ovarian; 98.6% in the experiment with SK-OV-3 ovarian; 84.5% with IGROV1 ovarian; 111% in the experiment with OVCAR-3 ovarian; 99.5% with HS 578T breast; 95.2% with NCI/ADR-RES ovarian.

As to `Clc1ccccc1Nc1ccc2nnc(-c3ccncc3)n2n1`, the growth in the experiment on SK-MEL-2 melanoma was 100%; in the experiment with SN12C renal, 87%; in the experiment with UO-31 renal, 89.5%; in the experiment on TK-10 renal it was 76.8%; in the experiment on ACHN renal, 96.6%; in the experiment on CAKI-1 renal it was 86.1%. Besides, the growth with A498 renal is 72.8%; in the experiment with CCRF-CEM leukemia, 79.1%; in the experiment on MOLT-4 leukemia, 89.6%; in the experiment with SR leukemia, 38.6%; in the experiment on RPMI-8226 leukemia, 96.2%; with OVCAR-8 ovarian, 101%. For the same molecule, the growth in the experiment on OVCAR-5 ovarian is 106%; in the experiment with SK-OV-3 ovarian, 121%; in the experiment with OVCAR-3 ovarian, 110%; in the experiment on HS 578T breast, 99.6%; in the experiment with NCI/ADR-RES ovarian, 105%.

On to `Brc1ccc(Br)nn1`, for which the growth with SK-MEL-2 melanoma was -50.2% (active); with SN12C renal, -76.8% (active); with UO-31 renal it was -39.9% (active); in the experiment with TK-10 renal, -78.3% (active); in the experiment with ACHN renal, 2.74% (active); in the experiment with CAKI-1 renal, -92.3% (active). The growth was -80.8% (active) with A498 renal; -13.5% (active) with CCRF-CEM leukemia; -13.6% (active) in the experiment with MOLT-4 leukemia; -25.8% (active) with SR leukemia; -19.7% (active) in the experiment with RPMI-8226 leukemia; -34.1% (active) with OVCAR-8 ovarian. Also, the growth with OVCAR-5 ovarian is -58.6% (active); with OVCAR-4 ovarian, 26%; in the experiment on IGROV1 ovarian, -77.8% (active); with OVCAR-3 ovarian, -97.7% (active); in the experiment on HS 578T breast it was -0.414% (active); with NCI/ADR-RES ovarian it was -32.5% (active).

Values taken from PubChem BioAssay (NCI).
